# Paper PMC4552634, “A New Set of Chemical Starting Points with Plasmodium falciparum Transmission-Blocking Potential for Antimalarial Drug Discovery” (PLoS ONE, 2015)
# Hit rate of the full screen: of about 13,000 compounds, about 3,200 (25%) showed an effect of 50% or more. The list shows a part of the results.
# Test system: P. falciparum stage V gametocytes
# Parameters: BacTiter-Glo ATP luminescence viability of purified stage V gametocytes in 384-well plates, per cent inhibition versus DMSO
# Conditions: 48 h, 5 µM; inhibitor
row,Structure (SMILES),% Inhibition
1,Cn1cc(C2CCN(CCCCNC(=O)c3sc(-c4ccc(C(F)(F)F)cc4)nc3CO)CC2)c2ccccc21 [TCMDC-138778],-59.88%
2,NC(=O)c1cccc(Nc2nccc(Nc3ccc(Oc4cccc5ccccc45)cc3)n2)c1 [TCMDC-138599],-18.47%
3,O=C(/C=C/c1ccc(F)cc1)NC1CCC(CCN2CCc3ccccc3CC2)CC1 (stereo not shown) [TCMDC-139451],-36.35%
4,CC1(C)[C@H]2CC[C@@H](CNc3nc(NCCc4cnc[nH]4)nc(Nc4ccc5c(c4)OCO5)n3)[C@@H]1C2 [TCMDC-139738],-17.51%
5,O=C(CCC1CCCCC1)NCCNc1cccc2ccccc12 [TCMDC-124017],107.9%
6,Cc1cc(=O)c(-c2ccc(Oc3ccc(F)cc3)cc2)c(C)[nH]1 [TCMDC-137535],37.78%
7,COc1ccc(CNCc2ccc(-c3ccc(-c4nc5cc(C(F)(F)F)ccc5[nH]4)cc3)cc2)cc1.O=C(O)C(F)(F)F [TCMDC-132724],-6.92%
8,Cc1[nH]nc2ccc(-c3cc(OC[C@@H](N)Cc4ccccc4)cnc3-c3ccccc3OCc3cccc(F)c3)cc12 [TCMDC-136224],-9.479%
9,c1ccc2ncc(CNCCCCCCCCNCc3cnc4ccccc4c3)cc2c1 [TCMDC-137744],97.27%
10,Cc1noc(-c2ccccc2)c1CN1CCCC2(CC(C(=O)NCc3cccc(F)c3F)=NO2)C1 (stereo not drawn) [TCMDC-136606],-21.45%
11,COc1cc(C=C(C2=NC(=O)CS2)c2nc3cccnc3n2C)ccc1O [TCMDC-135917],-7.7%
12,CC(=O)Nc1ncc(C(=O)Nc2cccc(-c3ccc(-c4nc5ccc(F)cc5[nH]4)cc3)c2)s1 [TCMDC-136916],-12.2%
13,CCCc1cc(Cc2cnc(N)nc2N)cc(OCCCCCC(=O)O)c1OC [TCMDC-137182],2.989%
14,O=C(Nc1ccc(F)cc1)NC1CCN(c2ccnc3cc(Cl)ccc23)C1 (stereo not shown) [TCMDC-133407],-45.03%
15,CC(C)(C)c1ccc(NC(=O)c2ccc(CN3CCCN(CC4CCCCC4)CC3)cc2)cc1 [TCMDC-136428],-70.52%
16,CC(C)(C)c1ccc(CN2CCC(NC(=O)c3ccc(-c4cccc(C(F)(F)F)c4)s3)CC2)cc1 [TCMDC-134348],-9.273%
17,COc1ccc(-c2cccc(NC(=O)c3ccc(F)cc3)c2)cc1CN1CCCN(C)CC1 [TCMDC-132607],5.891%
18,CC(C)N1CCC(N(Cc2ccc(-c3ccc(Cl)cc3)cc2)C(=O)Cn2c(CCc3cccc(F)c3F)cc(=O)c3ccccc32)CC1 [TCMDC-141363],102.7%
19,Cc1ccccc1C1CCN(C2CCC(NC(=O)/C=C/c3cc(F)ccc3F)CC2)CC1 (stereo not shown) [TCMDC-133510],-90.23%
20,Cc1cc(C)c(C)c(S(=O)(=O)N2CCCCC(c3ccc(F)c(F)c3)=N2)c1C [TCMDC-135419],-64.55%
21,CN1CCC(c2c[nH]c3ccc(NC(=O)Nc4ccc(-c5ccncc5)cc4Cl)cc23)CC1 [TCMDC-139180],-1.977%
22,CC(Cc1ccc(NC(=O)[C@H](C)NCCc2cccc(Cl)c2)cc1)NCCc1cccc(Cl)c1 (stereo partly shown) [TCMDC-139830],21.29%
23,CNCCCCCCOc1ccc(CC(C)NCC(O)c2cccc(C(F)(F)F)c2)cc1 (stereo not shown) [TCMDC-131523],111.6%

row,Structure (SMILES),% Inhibition
1,CC(C)NCc1ccc(-c2cccc(NC(=O)c3cccc(C#N)c3)c2)cc1 [TCMDC-132649],48.87%
2,CCc1ccc(O)c(-c2cc(C(=O)Nc3cccnc3)[nH]n2)c1 [TCMDC-125321],-26.21%
3,C#CCN(Cc1ccc2nc(N)[nH]c(=O)c2c1)c1ccc(C(=O)N[C@@H](CCC(=O)O)C(=O)O)cc1 [TCMDC-131823],-7.091%
4,CCCCc1ccc2[nH]cc(C3=CCN(C)CC3)c2c1Br [TCMDC-138963],18.47%
5,Cc1cc(-c2ccc3occ(CCN)c3c2)cnc1N [TCMDC-138139],54.74%
6,COc1ccc2ncc(C#N)c(CCN3CCC(NCc4ccc5c(n4)NC(=O)CS5)CC3)c2n1 [TCMDC-135188],-9.823%
7,COc1ccc2nccc(N3CCN(CCNCc4ccc5c(n4)NC(=O)CO5)CC3)c2c1.Cl [TCMDC-141961],30.82%
8,CCOc1c(OC)ccc2c1CCN(CCN1CCC(CNC(=O)c3ccc(-c4ccc(C#N)cc4)cc3)CC1)C2 [TCMDC-138848],-12.76%
9,O=C(CCCC(=O)Nc1ccc(C2=NCCN2)cc1)Nc1ccc(C2=NCCN2)cc1 [TCMDC-138427],-1.956%
10,Cc1[nH]c(C)c(-c2ccc(CCc3ccc(F)cc3F)cc2)c(=O)c1Br [TCMDC-135461],65.46%
11,Fc1ccc(-c2oc(C3CCN(CCc4ccc(-c5nc(=S)o[nH]5)cc4)CC3)nc2COCC(F)(F)F)cc1 [TCMDC-138124],11.59%
12,CC(=O)Nc1ccc2[nH]cc(C3CCN(CCC4CCN(C(=O)/C=C/c5ccc(Cl)c(Cl)c5)CC4)CC3)c2n1 [TCMDC-140113],-31.57%
13,Cc1ccc2nc(C)cc(NN=Cc3cccc(Cl)c3)c2c1 [TCMDC-142063],87.16%
14,CN(C)c1ccc(CN2CCC(CNC(=O)c3cc(-c4ccccc4F)cs3)C2)cc1.O=C(O)C(F)(F)F (stereo not shown) [TCMDC-134453],72.61%
15,O=C(/C=C/c1ccc(Cl)c(Cl)c1)NCCCCCN1CCCN(C(=O)Nc2ccc(Br)cc2)CC1 [TCMDC-135761],-59.24%
16,CCc1cccc2sc(N3CCN(C(=O)c4ccc([N+](=O)[O-])o4)CC3)nc12 [TCMDC-124317],88.03%
17,Cc1cccc2nc(-c3ccc(-c4ccc(CN5CCC(N)C5)cc4)s3)[nH]c12.O=C(O)C(F)(F)F (stereo not shown) [TCMDC-133862],94.82%
18,CN1CCC(Oc2cc(NC(=O)Nc3ccc(-c4ccncc4)c(C(F)(F)F)c3)ccc2Cl)CC1 [TCMDC-139223],-12.77%
19,COc1ccc2ncc(F)c([C@H](O)CN3CCC(NCc4ccc5c(c4)OCCO5)CC3)c2c1 [TCMDC-135828],-2.76%
20,Nc1ccnc(N2CCC(CCOc3cc(C(F)(F)F)nc4c(C(F)(F)F)cccc34)CC2)c1 [TCMDC-141364],15.98%
21,CCN(CC)CCN(Cc1ccc(-c2ccc(C(F)(F)F)cc2)cc1)C(=O)Cn1cc(Cc2cnn(C)c2)c(=O)nc1/C=C/c1ccc(F)cc1 [TCMDC-140741],95.48%
22,COc1cc(NCCCNC(=O)c2ccc(Cl)c(Cl)c2)nc2ccccc12 [TCMDC-140373],-10.34%
23,CNCc1ccc(CN(C)c2nc(N)c3cc(OC)c(OC)cc3n2)cc1 [TCMDC-131896],48.14%

row,Structure (SMILES),% Inhibition
1,CCNC(=O)CCc1cccc(Br)c1 [TCMDC-137648],26.26%
2,O=C(CC1NC(=O)c2ccccc21)Nc1ccc(-c2cccc(-c3nc4ccc(C(F)(F)F)cc4[nH]3)c2)cc1 (stereo not shown) [TCMDC-137092],-11.47%
3,O=C(CSc1nccn1C1CCCCC1)Nc1cc(C(F)(F)F)ccc1Cl [TCMDC-124949],15.12%
4,COc1cc(C(=O)Nc2ccc(-c3nc4ccccc4[nH]3)cc2)cc(OC)c1OC [TCMDC-125796],51.37%
5,CC(C)Cc1nc2nc(N)nc(N)c2cc1C(C)C [TCMDC-137930],2.497%
6,O=c1cc(NCCCNCc2cc(Br)cs2)[nH]c2ccccc12 [TCMDC-139310],-17.04%
7,CN1CCCC(CN2CCN(Cc3ccc(-c4ccc(-c5nc6ccc(F)cc6[nH]5)cc4)cc3)CC2)C1 (stereo not shown) [TCMDC-133908],90.06%
8,CN1CC[C@@H](Oc2cc(NC(=O)Nc3ccc(Cl)c(C(F)(F)F)c3)ccc2Cl)C1 [TCMDC-136149],23.18%
9,CC(=O)Oc1c(C2C=CCCC2)c(OC(C)=O)c2ccccc2c1OC(C)=O (stereo not drawn) [TCMDC-138176],9.671%
10,Cc1cccc2[nH]c(-c3ccc(-c4cccc(NC(=O)Cc5cnc[nH]5)c4)cc3)nc12 [TCMDC-136942],73.44%
11,FC(F)(F)c1cnc(Sc2nnc(-c3ccco3)o2)c(Cl)c1 [TCMDC-125006],-49.8%
12,N#Cc1cccc(C(=O)Nc2ccc(-c3cccc(CN4CCC(O)CC4)c3)cc2)c1 [TCMDC-132670],-58.6%
13,O=C(CCc1cnc[nH]1)Nc1ccc(-c2cccc(-c3nc4ccccc4[nH]3)c2)cc1 [TCMDC-132150],3.081%
14,Cc1nnsc1C(=O)Nc1cccc(-c2ccc(-c3nc4cc(F)ccc4[nH]3)s2)c1 [TCMDC-137089],59.58%
15,CCOC(=O)c1ccc2nc(-c3ccc(C(=O)NCc4ccc(C(C)(C)C)cc4)cc3)[nH]c2c1 [TCMDC-140576],-8.95%
16,O=C(Nc1ccc(Br)c(Cl)c1)c1cc([N+](=O)[O-])cc2cn[nH]c12 [TCMDC-123693],77.61%
17,Cc1noc(C)c1-c1ccc2c(Nc3ccccc3C(C)(C)C)c(C(=O)NCc3ccc(OC(C)C)cc3)cnc2c1.Cl [TCMDC-136370],-53.99%
18,CC(C)(CN)c1cc(-c2ccc(Cl)c(O)c2)c(-c2ccncc2)o1 [TCMDC-141334],-68.46%
19,O=c1cc(NCCCNCc2cc(Br)ccc2F)[nH]c2ccccc12 [TCMDC-139424],-33.84%
20,CC(=O)Nc1ccc(C(=O)Nc2ccc(-c3csc(-c4nc5ccccc5[nH]4)c3)cc2)cn1 [TCMDC-132393],4.532%
21,COc1ccc(C2(CNCC(O)c3cccc([N+](=O)[O-])c3)CCCCC2)cc1OC (stereo not shown) [TCMDC-125753],32.79%
